From the OligoGym collection

target: ECH1; assay: pooled miR-30 sensor sort-seq; sequence = guide strand; settings: shRNA
Note: reference of the scale not given here.

| Sequence | sensor-assay potency score (higher = more potent) |
| --- | --- |
| TATCGAGTGATGATGTCACGGA | -0.0973 |
| TCAGCGTCTCTCGAAATCTTGT | -0.622 |
| TACAGCAGGTTGACCTTGGTGC | 0.173 |
| TTCTGCGCAGACGTCACACGAA | -0.688 |
| AAGGCTAATACTGAGTCCCGGG | 0.193 |
| TTGACCAGGCTCTGGTTCCCGA | -0.944 |
| AAGCACTCTACCATCTCTCTCC | -0.152 |
| TGTCCATCAGGTCAATACCTGC | -1.4 |
| TGAACATTTTTCCTGCACCAGA | -1.08 |
| TTGTCTGGGAACACCCGGCTGA | 0.142 |
| TTGTGCAGAGGAGCCAGTGAGG | -1.37 |
| TCGTCAGCCATCATCTTGCGGG | -0.729 |
| TTGTTCATGGCATTCCTCTTGT | 0.382 |

target: EDDM3B; assay: as above; settings: shRNA

| Sequence | sensor-assay potency score (higher = more potent) |
| --- | --- |
| TTGGACTTAAGTAGTGCTGTTT | -0.357 |
| TATGCTATCAACATACCCGTCC | 0.462 |
| TTTGAGAGGATTCTGGACCCAT | 0.578 |
| TTTCGGAAGCGATCCATCCAGT | -0.761 |
| TTGCTCTGTACAAGCAGTGTGC | -0.53 |
| TAGAAAGCACTGAATACTCTAC | -0.181 |
| ATCTTTAGGTCTTCTATGCTAT | -0.978 |
| TCAATGTAGTTGAAGCTCCTGC | 0.357 |
| ATATGCTCGATTTTGTACCATG | -1.24 |

target: EDF1; assay: as above; settings: shRNA

| Sequence | sensor-assay potency score (higher = more potent) |
| --- | --- |
| TTCTCATTGATTTTCGTGGCCA | -0.538 |
| TCATAGTCCGCGATCACCTGTG | 0.11 |
| TCTTGGTAATAGAATGTTGTTT | -1.13 |
| TTTCCAATGTCCTTTCCCCGGA | -0.772 |
| TTTCGTGGCCAGGTCCTTCTGC | -0.179 |
| TTTGACAGCAGGAATGGGCTGG | 0.46 |
| TTGCTCTGCCGACCTTGCTGGA | -1.14 |
| TGTTCTTGGTAATAGAATGTTG | -1.17 |
| AATAGAATGTTGTTTGTTCTGG | -0.0468 |
| ATTTCTTGGAAGTCTCCACATC | -1.38 |
| TTGCGCAGCACCGTCACCGTGT | -0.348 |
| TGCAGCTCCTCTGTCTCCCGGT | -0.285 |

target: EFCAB6; assay: as above; settings: shRNA

| Sequence | sensor-assay potency score (higher = more potent) |
| --- | --- |
| TTCACTTAACAGCTGATCCTTT | 0.362 |
| TAAGAGAACATCCACATTCTTC | -0.398 |
| TAGTTCTGAATCCGCAACCTTC | -0.922 |
| TTCTTAGACAAGTCTGACCATC | -0.457 |
